Laboratory results as given in the OligoGym collection.

molecular target: KIR2DL5B; assay: pooled miR-30 sensor sort-seq; sequence = guide strand; conditions: shRNA
Note: reference of the scale not given here.

Sequence | sensor-assay potency score (higher = more potent)
TTTTGTTGTAGAGCTCAGGGAC | 0.231
TTCTTTTTGTTGGAGCAGCAGC | -0.965
TACATGGGAGCTAGCAACCCGG | -1.49
TATCTGTTGGAGGTGCCTTGGG | -0.788

molecular target: KLC3; assay: as above; conditions: shRNA

Sequence | sensor-assay potency score (higher = more potent)
TTTGTACTTGTTCTGGTCCCGG | -0.559
TTGATACTTGTTCTGTTTCAGG | -0.751
TTTCTTTGTACAGCTCTTCCGC | -0.28
TTGTACAGCTCTTCCGCTTGTT | 0.24
TTGGAGAGTGAGCTGCTGCGGC | -0.586
TTGTACTTGTTCTGGTCCCGGT | -0.388
ATCTTGGAGAGTGAGCTGCTGC | -1.26
TTGAGTGACATGGCTCTCTTCA | -0.297
TTCTTTGTACTTGTTCTGGTCC | -0.164
TCTTTGTACAGCTCTTCCGCTT | -0.542
TTCTGTTTCAGGTAGGCTGAGG | -0.432
TTCTTTGTACAGCTCTTCCGCT | -0.475

molecular target: KLF14; assay: as above; conditions: shRNA

Sequence | sensor-assay potency score (higher = more potent)
TAAACTTCTTGTCGCAGTCGAG | -0.734
TACTCGATCATATCTGGATGAT | -0.368
TTCTTGTCGCAGTCGAGCCAGT | -1.02
TTGGTCAGGTGGTCGCTCCGGG | -0.324
TTGTAATAGGCTTTGGTGCAGC | -0.333
ATAGGCTTTGGTGCAGCCCGGG | -0.764
TCGCAGTCGAGCCAGTCGCAGG | -1.84
TTGAGGTGCGACGACTTGTAAT | -1.63
TATCTGGATGATAGGTTGGGTG | -1.33
AAACTTCTTGTCGCAGTCGAGC | -1.65
TAGGCTTTGGTGCAGCCCGGGA | -1.12
ATATCTGGATGATAGGTTGGGT | -0.162

molecular target: KLF15; assay: as above; conditions: shRNA

Sequence | sensor-assay potency score (higher = more potent)
TAACATTGCCATGTCCCTCTGG | 0.313
TATATTTTTATGAAGGACCAAA | -0.999
TATCTAGTTCTCTCACACCCAG | -0.809
TGGATCTGCAGCAACACTGGGA | -0.384
TTTGGTGTACATCTTGCTGCAG | 0.126
AAACTCTTCAATCTCCTCCAGG | -0.475
TTGGTGTACATCTTGCTGCAGC | -0.584
TATTTTATGTGGATGGACCTAT | 0.313
TAGCACTAAAGTTCTGGCCTTG | -0.309
TAAACCTGTCAAAACAAGCTAG | -0.421
TCTCGCACACAGGACACTGGTA | -0.647
TTAAATTTCAAATTTACACAAA | -0.919
